Screening data as filed in PubChem BioAssay.
Wnt act = activates Wnt/beta-catenin signaling in a reporter cell assay. activator, plate reader. activation, % at 9.35 µM. 300,000 compounds, 1.2% hits; in the data active means activation above about 30%, passing the limit was not always enough; inconclusive means no clear call, values can overlap the other calls;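 further: 0% = neutral control wells and 100% = positive control wells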
CFTR F508del cor = correctors of CFTR F508del function in bronchial epithelial cells. CFBE cells, YFP halide quenching; stimulated with forskolin plus potentiator P3; % fluorescence drop versus neutral controls. activity (quench increase), % at 7.58 µM. 350,000 compounds, 0.36% hits. AID 720511;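 active means mean added fluorescence quench of at least 8% versus neutral control, with both replicates also reaching 8%; inconclusive means only one of the mean or replicate conditions met; inactive means mean below 8% and not both replicates reaching 8%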;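 further: cells transiently co-express mutant CFTR-F508del with the halide-sensitive YFP; corrector assay measuring rescue of mutant channel to the surface after 24 h compound exposure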
Env fusion inh = inhibitors of HIV Env-mediated cell fusion | HeLa-JRFL Env/CEM21 cell fusion, luciferase | inhibition, % at 12.3 µM | 360,000 compounds, 1.1% hits | AID 651610;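 active means mean replicate inhibition score of at least 50 and every replicate individually at or above 50; inconclusive means only one of the two criteria met; inactive means mean below 50 and not all replicates reaching 50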;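 further: 0% = plate neutral controls and 100% = maraviroc near 300 nM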
INS-1E GSIS act = primary screen for activators of insulin secretion dependent on glucose, INS-1E cells, GLuc reporter luminescence; INS-1E GLuc reporter insulin secretion, 2-3 h; activation, % at 16.6 µM; 370,000 compounds, 0.61% hits; AID 743287;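 active means lowest replicate activation of at least 40%, so every replicate reaches that level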;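 further: 0% = median of neutral control wells and 100% = median of IBMX positive control wells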
MITF act = MITF TRPM1 promoter activation in melanoma cells | SK-MEL-5 TRPM1-promoter luciferase, 24 h; % of positive control, neutral wells = 0 | 300,000 compounds, 0.75% hits | activation, % at 12.5 µM;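 active means mean activation of at least 80% with every replicate also reaching 80%; inconclusive means mean reaches 80% but some replicate falls short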;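 further: 0% = neutral control wells and 100% = parthenolide positive control wells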
* = called active by the depositor; ? = inconclusive; . = not tested or not shown; [ ] = another dose, or the depositor's remark. An excerpt weighted towards active compounds, which were near 2.7% of everything screened.

SMILES | Wnt act | CFTR F508del cor | Env fusion inh | INS-1E GSIS act | MITF act
Cc1cc2c3c(c1C)C1(C(=O)N3C(C)(C)CC2C)C(C#N)=C(N)Oc2cc(O)ccc21 (stereo not given) | -6 | . | 62* | -25 | 5
C[C@@H]1CN(C)C(=O)c2cccc(N)c2O[C@H]1CN(C)S(C)(=O)=O | . | . | . | 17 | .
CC(=O)N(C)C[C@H]1Oc2c(NS(C)(=O)=O)cccc2C(=O)N(C)C[C@H]1C | . | . | . | 3 | .
CN(C)C(=O)C[C@H]1CC[C@@H]2[C@H](COC[C@@H](O)CN2CC2CCCC2)O1 | . | -2 | . | 12 | .
O=C(C[C@@H]1C=C[C@@H](NC(=O)c2ccncc2)[C@@H](CO)O1)NCC1CC1 | . | 6 | 0[16.7 µM] | 0 | .
CCOc1ccc(C(=O)N[C@H](C(=O)Nc2cccc(S(=O)(=O)N3CCOCC3)c2)C(C)C)cc1 | 1 | 4 | -17 | 5 | -6
COc1ccc2c(c1)oc(=O)c1ccccc12 | 10 | 1 | . | 8 | .
Cc1cc(/C=C(\C#N)C(=O)NCc2ccco2)c(C)n1C1CCCC1 | 39* | . | -49 | . | 58
COc1ccc(N/C(C)=C/C(=O)c2ccccc2)cc1 | 24 | . | -25 | 41 | 120*
CCCCCSc1ncccc1C(=O)O | 7 | -1 | -9 | -8 | 1
CCOc1ccc(CCNC(=O)COC(=O)c2ccc(Cl)nc2)cc1OCC | 5 | 2 | . | 27 | -4
CC(=O)c1cccc(NC(=O)Nc2cnn(Cc3ccc(Cl)cc3Cl)c2)c1 | . | . | 64* | . | 1
Cn1c(CCNC(=O)c2ccco2)nc2cc(NC(=O)c3ccccc3)ccc21 | 32* | 1 | -17 | 4 | 89*
Oc1ccc(C=NNc2ccccn2)c(O)c1 | 12 | 2 | 69* | -5 | 2
COc1ccc(C(=O)CCS(=O)(=O)c2ccc(C)cc2)cc1 | 2 | -2 | -1 | 9 | 0
CCS(=O)(=O)NCC[C@@H]1CC[C@@H](NS(=O)(=O)c2cccc(Cl)c2)[C@H](CO)O1 | . | -1 | -4[16.7 µM] | -4 | .
CN(C)C(=O)C[C@@H]1C[C@H]2c3cc(NC(=O)Nc4ccccc4F)ccc3O[C@H]2[C@H](CO)O1 | . | -1 | -19[16.7 µM] | -1 | .
C=C(C)CNC(=S)N/N=C/C1=CCC2CC1C2(C)C (stereo not given) | -2 | . | 29 | -22 | 12
O=C(Cn1nnc2ccccc21)c1ccc([N+](=O)[O-])cc1 | 2 | -9 | 4 | 5 | 8
Nc1ccc2oc(-c3ccccn3)nc2c1 | 44* | . | -55 | . | 48
C[C@H]1O[C@@H](O[C@H]2[C@@H](O)C[C@H](O[C@H]3[C@@H](O)C[C@H](O[C@H]4CC[C@@]5(C)[C@H](CC[C@@H]6[C@@H]5C[C@@H](O)[C@]5(C)[C@@H](C7=CC(=O)OC7)CC[C@]65O)C4)O[C@@H]3C)O[C@@H]2C)C[C@H](O)[C@@H]1O | -22 | 2 | 86* | . | -68
Cc1cccc(-c2nnc(SCc3ccccc3)o2)c1 | 42* | . | -85 | . | 44
Cc1ccc(CN(C)C(=O)c2ccc(S(=O)(=O)N3CCCCCC3)cc2)o1 | 36* | -2 | 17 | -26 | 13
Cc1ccc(OCc2cc(C(=O)N3CCN(C)C[C@@H]3c3ccccc3)no2)cc1C | -1 | 0 | -51 | -14 | 113*
CC1(C(=O)NCc2cccc3ccccc23)CCN1Cc1ccc2ccccc2c1 (stereo not given) | -2 | -1 | 20 | -20 | .
SMILES | Wnt act | CFTR F508del cor | Env fusion inh | INS-1E GSIS act | MITF act
CN(C)C(=O)c1ccc(-c2cc3onc(-c4ccccc4)c3c(=O)n2C)cc1 | 41* | 0 | 42 | -26 | 69
CCc1ccc(/C=C2\SC(=S)N(CCCC(=O)NC3=NCCS3)C2=O)cc1 | -8 | 2 | 59* | . | .
Cc1ccc(S(=O)(=O)N(C)C[C@@H]2OCCCC[C@H](C)Oc3ccc(NS(=O)(=O)c4c(C)noc4C)cc3C(=O)N([C@@H](C)CO)C[C@@H]2C)cc1 | . | -3 | 19[16.7 µM] | -2 | .
O=C1c2ccccc2C(=O)N1OCCOCCOCCON1C(=O)c2ccccc2C1=O | 45* | . | -5 | . | -10
CCOCCCn1c(SCc2ccccc2)nnc1-c1ccncc1 | 1 | 2 | 18 | 78* | -4
COCCn1nnnc1CN(CCc1ccccc1)Cc1cc2cc(OC)ccc2[nH]c1=O | . | . | 77* | 3 | 3
Fc1ccc(-n2nnc(-c3ccnc4ccccc34)n2)cc1 | ? | 4 | -271 | 2 | .
